Drawing on PubChem BioAssay, this text covers z-score for 25 compounds.

A number with no mark means an inactive call.

The nature of this test: basal CRE-LacZ reporter activity in PC12 – cell-based, unstimulated, primary screen (AID 1145). The conditions noted are these: no forskolin, luminescence, 4.5 h, higher = more signal, called active from +8 up or from −8 down.
On to `O=C1OCCC/C=C\[C@H]2OC34C=CCN(c5ccc6ccccc6c5)C(=O)[C@H]3N(CCCCCCO)C(=O)[C@@H]4C12` (stereo not given in full), for which the z-score is 0.61.

`COc1ccc([C@H]2C[C@H]3C(Br)=C[C@@H]2C(=O)[C@]32CO2)cc1`: the z-score was 2.85.

Take `COCCOC(=O)N1C(=O)[C@@]2(c3cc(C#CCCO)ccc31)[C@H](c1ccc(OCCO)cc1)N1[C@H](c3ccccc3)[C@H](c3ccccc3)OC(=O)[C@H]1[C@@H]2C(=O)N1CCN(c2ncccn2)CC1`: the z-score is 0.334.

Consider `Cc1ccc(C(C)CC(O)C2C=CC3C(=O)N(C)C(=O)C3N2NC(=O)OC(C)(C)C)o1` (stereo not given), for which the z-score was 0.0569.

Turning to `C=CC[C@@]1(C(=O)N(C)C)N=C(c2ccc(OCCCO)cc2)O[C@@H]1c1ccccc1N=[N+]=[N-]`, the z-score was 0.227.

Take `COCCOC(=O)N1C(=O)[C@@]2(c3cc(C#CCCO)ccc31)[C@H](C(=O)Nc1nc3ccccc3s1)[C@H]1C(=O)O[C@H](c3ccccc3)[C@H](c3ccccc3)N1[C@@H]2c1ccc(OCCO)cc1`: the z-score is -1.14.

`O=C(c1ccccc1)N1Cc2ccccc2[C@@H]2OC(c3ccc(OCCCO)cc3)=N[C@]2(Cc2ccccc2)C1=O`: the z-score is 1.35.

As to `NCCCCCNC(=O)[C@@H]1C[C@@H]2C(=O)N[C@@H](Cc3ccccc3)C(=O)N2[C@@H]1c1cccc(OCCO)c1`, the z-score is 0.415.

In the case of `COc1ccc([C@H]2OC[C@@H]3CC4(CC=CC4)C(=O)N32)cc1`, the z-score was 0.236.

Consider `CN1C(=O)C2C=CC(C(O)Cc3ccccc3)N(Nc3ccccc3)C2C1=O` (stereo not given), for which the z-score was 0.626.

For `[N-]=[N+]=NCc1ccccc1[C@@H]1OC(c2ccc(OCCCO)cc2)=N[C@]1(Cc1ccccc1N=[N+]=[N-])C(=O)N1CCOCC1`, the z-score was 1.78.

In the case of `COc1ccc(CCNC(=O)[C@@]2(Sc3ccc(C)cc3)CC(=O)N(C3CCCCC3)[C@@H]2c2ccc(CO)cc2I)cc1`, the z-score is -0.168.

In the case of `[N-]=[N+]=NCc1ccccc1[C@@H]1OC(c2ccc(OCCCO)cc2)=N[C@]1(CCS(=O)(=O)c1ccccc1)C(=O)NCc1ccccc1`, the z-score is 0.614.

In the case of `O=C1OCC=C[C@H]2OC34C=CCN(CCN5CCOCC5)C(=O)[C@H]3N(CCCO)C(=O)[C@@H]4[C@@H]12` (stereo not given in full), the z-score was 0.329.

Consider `CCc1oc(CC[C@@H](CO)NC(=O)NCCn2cc(C3(O)CCCCC3)nn2)c(C(=O)OC)c1C(=O)OC`, for which the z-score is 1.01.

Take `COC(=O)[C@@]1(Cc2ccc(F)cc2)[C@H]2c3cc(C(=O)N(C)C)n(Cc4nc5ccccc5[nH]4)c3C[C@H]2CN1C(=O)c1ccccc1`: the z-score is 1.53.

For the compound `COc1ccc(CCN2C(=O)[C@@]3(c4ccc([N+](=O)[O-])cc4)CC(=O)N(C4CCCCC4)[C@@H]3c3ccc(CO)cc32)cc1`, the z-score is -0.0512.

In the case of `O=C(O)[C@@]1(CCS(=O)(=O)c2ccccc2)COC(c2ccc(OCCCO)cc2)=N1`, the z-score was -0.389.

Turning to `CC(C)C[C@@H]1NC(=O)[C@H]2C[C@@H](C(=O)NCCCCCCN)[C@@H](c3ccc(O)cc3)N2C1=O`, the z-score was 0.553.

With `CCCC[C@H]1OB(O)C[C@H]2C1=C(COc1ccccc1)C[C@H]1C(=O)N(C)C(=O)[C@H]12`, the z-score is 1.77.

`O=C1O[C@H](c2ccccc2)[C@H](c2ccccc2)N2[C@H]1[C@@H](C(=O)N1CCN(c3ncccn3)CC1)[C@]1(C(=O)Nc3ccc(C#CC4=CCCCC4)cc31)[C@H]2c1ccc(O)cc1`: the z-score was 0.155.

On to `C#CCN(CC=C(C)C)[C@H](CO)c1ccccc1`, for which the z-score is -0.153.

As to `Cc1ccc(S[C@]2(C(=O)NCCN3CCOCC3)CC(=O)N(Cc3ccccc3Cl)[C@@H]2c2ccc(CO)cc2)cc1`, the z-score was 0.441.

On to `O=C1NC(=O)C2C1C=CC(C(O)Cc1ccccc1)N2Nc1ccc(Cl)cc1Cl` (stereo not given), for which the z-score was 0.44.

In the case of `C=CCOC(=O)[C@@H]1[C@H]2C(=O)O[C@H](c3ccccc3)[C@H](c3ccccc3)N2[C@H](c2ccc(OCCOC(=O)[C@@H]3C[C@@H]4C(=O)N5CCC[C@H]5C(=O)N4[C@@H]3c3ccc(O)cc3)cc2)[C@@]12C(=O)Nc1ccc(I)cc12`, the z-score is -1.48.
